Assay results reported in the supplement of paper PMC11417369.
In all, about 25,000 sequences were measured (“ln(normalized median fluorescence intensity)”: median about 6.7, highest 2% from about 10 on). Only a selection was taken, and the highest values are over-represented in it overall.

system: PfHDP1 homeodomain (GST-tagged); test: gcPBM binding intensity (ln(normalized median fluorescence intensity)); higher = stronger DNA binding
How it was run: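 Probes on an Agilent 4 × 180k array were primer-extended, double-stranded and 36 bp long, taken from intergenic genomic regions, with negative controls added. GST-tagged P. falciparum DNA-binding domains from E. coli, about 25 μg on average, were applied to the array for 1 h in 1× PBS containing 1% milk, 0.2 mg/ml BSA, 0.5% salmon testes DNA and 0.03% Triton X-100. Binding intensity, obtained after Alexa488 anti-GST antibody detection and a 488 nm scan, is the highest Masliner-normalised natural-log median intensity across replicate spots of either probe orientation.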

Row | Sequence | gcPBM binding intensity (ln)
1 | TTTTTTTTTAAAGAAAATAAAAATATGTACTTGACA [CACACA_negctrl_site1113] | 6.05
2 | CATGAATATTTTAATGTGCACATTTATCATTATATG | 10.6
3 | TTAATTATTATATAAGTGCAATAATAAAAAGTTGTA [GTGCAC_site9552] | 9.36
4 | ATATTTAAACGATGGTGTACATATATTACAAGTTGT [XGTACX_site1743] | 7.03
5 | GAAAAGCAGATAAATGTGCACATATATGTTTGTATA | 10.8
6 | AATATAATATAATGCACACATAAAACAAAAAAAAAA [CACACA_site3012] | 10.2
7 | ATATATAATTTTTGTTGTACATTATAAAAATAATTA [XGTACX_site2738] | 6.3
8 | TATTTTTATCAATTCACACATAAATATATTTATATG [CACACA_site5547] | 6.57
9 | ATATTTTATTTAATTACACACAATATTGCAATTTGT [CACACA_site669] | 8.74
10 | TATATATATATATATATTTTAAATGATATAAATGGT [TGCATGCA_negctrl_site152] | 9.23
11 | AAAATATAAAATAATGCACACATAAACAAAAAATCA [CACACA_site8382] | 10.5
12 | CACACGCACGAACACACACACACACGCGCACATATA [CACACA_site6304] | 8.54
13 | TATATAGATATGATAGTGCATTTTTAGAAAACATAA [GTGCAC_site9962] | 7.95
14 | TGTGTATTTATAAATACACACCAAATGTTAATATAT [CACACA_site6904] | 6.9
15 | CTTATGTGCATACCTACACACTTACATATATATATA [CACACA_site8973] | 9.47
16 | TAGTTTTTATATAGCACACATATTGTGATTATGTAT [CACACA_site1196] | 6.83
17 | GTATATTAATAAACATGTACACAATTTATTTATATT [XGTACX_site1012] | 6.6
18 | GAACAAATTAAATAGGTGCATTAACATGTTCTATTT [GTGCAC_site9729] | 10.1
19 | ATTTAACAACTTCAAACACACAATATAGATTTATAT [CACACA_site7067] | 6.6
20 | ATGATAATTATTAAGGGTACATAAAAATATATCTAT [XGTACX_site8969] | 6.36
21 | AAAGAAATGAAATATACACACATACCTATATACATA [CACACA_site7817] | 6.63
22 | AATCATATTAGTATGGTGCAATATATATATAAATAT [GTGCAC_site9800] | 10.5
23 | CCCACAGACGGACACACACACACACCGACACATATA [CACACA_site4356] | 7.01
24 | AAAGGTTTGCGTTGTGTGCACAAAATAAATATATAA | 10.6
25 | TAATACTTTTAATCTACACACGCTGAGACATGCTTT [CACACA_site1484] | 6.14

Row | Sequence | gcPBM binding intensity (ln)
26 | TTATATTATTCGTGTGTGCACGATATTTCATAATTG [GTGCAC_site9767] | 8.92
27 | ATATATATATATAAATGTACATTTTTCAATAGTTTT [XGTACX_site7449] | 8.98
28 | CTATTTTATATGTGCACACATATACTCAGACAAATA [CACACA_site4761] | 10.6
29 | TACTTATTATGAAACACACACCAAAACTACAGAATA [CACACA_site6265] | 7.04
30 | TGTATTCTCTTAGTAGTGCATTTGAAGATTATATAA | 8.81
31 | AATATTCAATATAAAGTGCATTATTGTGGACCTAAT | 8.94
32 | AATAATATTAACACACGTACAAAAGCAAACAACCAA [XGTACX_site7410] | 7.16
33 | TTTTATGTTCTTAATGCACACTTATAAGTATCTTAT [CACACA_site4895] | 10.6
34 | TCTTTCCTTATTAAAACACACAAATACATTATTTAA [CACACA_site2147] | 6.7
35 | ACATAAAATTGGAGCAAACACACAAGGTTGAAATTA [CACACA_site505] | 7.16
36 | CAATTAAATATATGAACACACATGTGAACTTTCTAT [CACACA_site3977] | 6.36
37 | AAAAAAGATAATTATGCACACACACCCACCCACCCA [CACACA_site8825] | 9.38
38 | CATTATGTTGTAAATGCACACATACATATACACAGT [CACACA_site8990] | 9.81
39 | TTTTGTTATTTTTCAGTGCAATATGATAATAATATA | 9.56
40 | ATATTTTACAAATGCACACATAATTTTTTTTTTTTT [CACACA_site2763] | 10.5
41 | GTCAAATTTTTGTGCACACATATATAGTTATTATTA [CACACA_site2241] | 11.7
42 | GACAAATAATAAAAGGTGCATTATACTTAACAAAAA [GTGCAC_site9624] | 9.69
43 | TAAAAAATTAATAAAGTGCATAAATATTACAATATT | 7.68
44 | TAGAAGCATCATTTTACACACATGCAAATGTAAACT [CACACA_site6973] | 6.66
45 | AAAATTTAATATAATGCACACATAAAAAAAAATTCA [CACACA_site8640] | 9.79
46 | TTTTTCATATTATACTTTTATATACATATATAAAAA [XGTACX_negctrl_site281] | 6.49
47 | TAACTTCAAAAATCTTGTACATAAATATATAAAACA [XGTACX_site8574] | 6.29
48 | TAATAAAAAAAGTGCACACACATAATATTTATATAT [CACACA_site7548] | 8.75
49 | ATATATATATATATTGCACACACAATTATTATTATT [CACACA_site8721] | 10.6
50 | AAAATTTAATATAATGCACACATAAAAAAAAAATCA [CACACA_site7882] | 10.7

Row | Sequence | gcPBM binding intensity (ln)
51 | TTTTTAATTTTGTGGGTGCTTTCGTGTTATTATATA | 7.23
52 | TTCATTCAAATTAACGTGCACATTATTAGTAAAAAC | 10.7
53 | AAAATTTAATATAATGCACACATAAAAAAAAAAAAA [CACACA_site7923] | 10.4
54 | TTATATGTATTTCTTTGTACACATTTTTATATATAT [XGTACX_site1462] | 7.16
55 | TAATTATGCGGACACACACACACACCCAACTAAAAA [CACACA_site5427] | 6.81
56 | AGCATTTTTCATTTTGCACACATGTTTTATGGGTAT [CACACA_site5839] | 10.5
57 | ATATTTATAAATTGCACACAAATAATAACATTCTAT [CACACA_site2357] | 10.4
58 | AAGAGAAATATATATTGTACAATAATTTTATTTGGT [XGTACX_site7642] | 6.21
59 | ATATTATGTGATTGTGCACACTGGAGATTTTTTTTA [CACACA_site1453] | 11.2
60 | TATATAAAGATATATACACACAAAAAAAAAAAAAAA [CACACA_site6778] | 6.32
61 | TAATAAAAAAAGTGCACACACATAATATATATATAT [CACACA_site3340] | 9.23
62 | ATAATTATTAAGAGAACATGCAAAATATATATGTTT [TGCATGCA_site503] | 6.68
63 | ATAAAATAATCTTATGCACACCAAAAATTTATATAA [CACACA_site8332] | 10.4
64 | CATACATACATACATACACACACATATATATATATA [CACACA_site8593] | 9.27
65 | TCCTTTTTTTTTTATGCACACACAATTATACATTCC [CACACA_site9287] | 10.5
66 | TACCAATGCATAACGGTGCAAAAAAATAAGGAATAA | 10.3
67 | GAGAAATGGAGACACACACACATATTATATATATAT [CACACA_site1532] | 8.68
68 | TTATGGTGCAACATTATGCACACCGTTAAATAACTA [CACACA_site3846] | 11.4
69 | GCCAATAAAGATGTGGTGCATTATATATATATATAT | 10.7
70 | CCATATCTTTTTTGCACACACTACAATAAAACAAAA [CACACA_site4995] | 10.6
71 | AAAATTAAACTCACACCACACACAAAAAAAAAAAAA [CACACA_site8131] | 6.32
72 | AAAAAAAAAAAAAAATGTACATATTAAGTATAATTA [XGTACX_site4616] | 6.23
73 | TATTTATTTTTTTTTGTGCACTTAATATAATCTTAC | 9.51
74 | TTTATATTTTATAAATTATTCATAAATATATTTGTA [TGCATGCA_negctrl_site175] | 6.34
75 | TTCATATAATTATATACATGCATAAATTCTAAGTAA [TGCATGCA_site622] | 6.78

Row | Sequence | gcPBM binding intensity (ln)
76 | TTACATGCTAAAATTTGTACATATATGATAAATATT [XGTACX_site2648] | 6.47
77 | AAACAAATGTATATGTGTACTTATTTTTTTGTATGT [XGTACX_site7134] | 6.17
78 | CGTAAATTTTTTAAAAGTACAAAAAGATACGAGAAA [XGTACX_site8722] | 6.46
79 | TTTAGTTCATACTATGCACACTACGTATATTTTTAA [CACACA_site5484] | 8.95
80 | ATGATATGCAATTTAGTGCATAACAAAATTGGTATA | 10.5
81 | GTTATATTTTTTTATACACACTGGAATATATAAATA [CACACA_site4282] | 6.76
82 | TATCTCTCTTTCTGCTGTACATAAAAATTATATAAT [XGTACX_site5961] | 7.19
83 | TATATATATATATATTGTACTTTATTTTATATATTC [XGTACX_site5697] | 9.11
84 | TATAAAAAAAAAAAAAGTACTAACTTAAAACAATTT [XGTACX_site7969] | 5.92
85 | TTGTATTATATTGTATTATGTTTAAATGAAAAAAAA [CACACA_negctrl_site662] | 6.46
86 | ATAATATCTTTATGTGTGCACATATATATATATATA | 10.5
87 | TATATCTTACTTTTTGCACACACTAATATTATTGTT [CACACA_site1640] | 10.1
88 | GTCCTCATCCACTATGCACACAAAAAAGAAATACAC [CACACA_site9131] | 10.5
89 | ATATATATATAGTGCACACTTAAGAATATAAAGAGG [CACACA_site1151] | 10.7
90 | TTACAACATGAAAATGTGCACATATATATATATATA | 10.8
91 | GAAATAATAAATTAAAAATCGTTTATAACATTTAAC [CACACA_negctrl_site425] | 6.21
92 | CACACGCACGGACACACACACATATAAAATCTATAT [CACACA_site6428] | 7.73
93 | AAAATCTAATATAATGCACACATAAAAAAAAAATCA [CACACA_site8871] | 10.4
94 | ATATATATTATGTGTGTGCACTTTTGTTATTATTAT | 9.03
95 | AATTATTAGCGTGGTGTGCACAAAATTATGGACACA | 9.8
96 | TTATTAGAAAAATGCACACCAAAAAAAAAAAAAAAA [CACACA_site2522] | 8.93
97 | TTCTTTGTAGTATATTAACACACAACTGTTTATAAT [CACACA_site9305] | 6.67
98 | TTCATATAATTCATCTGTACATATTGATAGTATGCA [XGTACX_site6386] | 6.29
